Source: PubChem (The Scripps Research Institute Molecular Screening Center)
In the library only some 2.6% were active in any assay of this set; here they are far more common.
TCR-CD3 inh: inhibitors of human TCR-CD3 interaction, primary screen, biochemical, fluorescence, TAMRA-labeled TCR probe. T-cell receptor (TCR). inhibition, % at 9.4 µM. hit rate 0.37% among 360,000. AID 651800, 2012;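 further: recombinant mutant TCR 2C K166C tagged with TAMRA read by polarization; 0% = receptor in buffer alone and 100% = receptor with positive control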
PAD4 inh: human PAD4 inhibitors, primary screen, biochemical, fluorescence polarization, 1536-well format; Protein-arginine deiminase type-4 (Homo sapiens), Q9UM07; recombinant PAD4, RCA probe fluorescence polarization; inhibition, % at 6.36 µM; hit rate 0.41% among 330,000; AID 485272, 2010;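 active means percent inhibition above a cutoff equal to the mean of all tested compounds plus 3 SD, cut at about 15% in these data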;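 further: 0% = PAD4 with RCA probe and DMSO and 100% = probe without PAD4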
Target sequence (Q9UM07 whole entry, looked up): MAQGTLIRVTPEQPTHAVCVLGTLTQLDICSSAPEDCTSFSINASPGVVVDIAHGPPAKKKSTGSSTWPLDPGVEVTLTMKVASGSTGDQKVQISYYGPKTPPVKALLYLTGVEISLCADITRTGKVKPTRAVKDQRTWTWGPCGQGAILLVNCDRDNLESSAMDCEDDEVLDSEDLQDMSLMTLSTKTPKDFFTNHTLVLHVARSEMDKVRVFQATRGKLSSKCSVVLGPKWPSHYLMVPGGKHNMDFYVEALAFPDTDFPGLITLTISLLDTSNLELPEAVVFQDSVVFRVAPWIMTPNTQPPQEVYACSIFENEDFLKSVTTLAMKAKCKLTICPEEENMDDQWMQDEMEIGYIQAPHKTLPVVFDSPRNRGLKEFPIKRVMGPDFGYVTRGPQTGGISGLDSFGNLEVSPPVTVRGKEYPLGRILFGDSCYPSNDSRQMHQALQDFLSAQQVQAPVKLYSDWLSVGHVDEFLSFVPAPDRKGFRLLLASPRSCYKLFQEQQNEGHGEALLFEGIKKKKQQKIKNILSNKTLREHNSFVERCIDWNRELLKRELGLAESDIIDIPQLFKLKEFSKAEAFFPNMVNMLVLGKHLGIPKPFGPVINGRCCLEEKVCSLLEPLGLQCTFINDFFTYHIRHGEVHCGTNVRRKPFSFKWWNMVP
PRMT1 inh: PRMT1 methyltransferase inhibitors, primary screen, biochemical, fluorescence polarization; recombinant PRMT1, activity-based probe fluorescence polarization; inhibition, % at 2.79 µM; hit rate 1.3% among 370,000; AID 652257, 2013;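 active means inhibition above about 21% made by adding two undisclosed values, limit read from the data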
PME-1 inh: PME-1 inhibitors via competitive probe labeling, primary screen, biochemical, fluorescence polarization, FP-Rh probe, HTS. Protein phosphatase methylesterase 1 (Homo sapiens), Q9Y570. recombinant PME-1. hit rate 0.53% among 320,000. inhibition, % at 5.9 µM;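 active means inhibition above the campaign mean of all compounds plus 3 SD, cut at about 26% in these data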;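 further: competitive labeling of PME-1 active site by serine hydrolase directed probe; 0% = PME-1 with DMSO and 100% = wells lacking PME-1 enzyme; inhibitors block probe labeling so polarization falls and inhibition rises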
Fam108B inh: mouse Fam108B serine hydrolase inhibitors, primary screen, counter-screen for RBBP9 inhibitor project, biochemical, fluorescence polarization; hit rate 0.33% among 300,000; AID 1947, 2009; recombinant Fam108B, FP-Rh probe fluorescence polarization; inhibition, % at 9.51 µM;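 active means inhibition above the screen mean inhibition plus 3 SD, computed separately per campaign, cut at about 18% in these data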;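 further: inhibitors lower polarization as less probe binds the enzyme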
SIAE inh: human SIAE inhibitors, primary screen, biochemical, fluorescence polarization, FP-Rh probe, 1536-well HTS; Sialate O-acetylesterase (Homo sapiens), Q9HAT2; SIAE FP-Rh probe binding; inhibition, % at 9.66 µM; hit rate 0.69% among 370,000;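 active means inhibition above a cutoff: mean of compounds within the control limits plus 3 SD of those, cut at about 17% in these data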;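 further: 0% = plate median of compound wells and 100% = probe without SIAE protein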
BSA probe FL: compounds interfering with TAMRA-BSA probe, counter-screen for TCR-CD3 interaction inhibitor project, biochemical, fluorescence, TAMRA-labeled BSA | shares compounds with TCR-CD3 inh | TAMRA-labeled BSA probe fluorescence counterscreen | inhibition, % at 9.4 µM | hit rate 10% among 1,200; in the data active means inhibition above about 23%;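 further: 0% = buffer low control and 100% = reference high control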
TCR-CD3 inh conf: TCR-CD3 interaction inhibitors, retest, confirmation, biochemical, fluorescence, TAMRA-labeled TCR probe | shares compounds with TCR-CD3 inh | TAMRA-labeled TCR probe fluorescence binding assay | inhibition, % at 9.4 µM | hit rate 48% among 1,200 | AID 652036, 2013
Active calls of the source: *; nt = no result shown. Unless noted, no stated cut-off is given here; in the data, active means inhibition above about 19%; inactive means the rest.

SMILES | TCR-CD3 inh | PAD4 inh | PRMT1 inh | PME-1 inh | Fam108B inh | SIAE inh | BSA probe FL | TCR-CD3 inh conf
S=c1[nH]nc(-c2cc(-c3ccccn3)nc3ccccc23)o1 | 33.4* | -0.8 | 16.1 | 5.2 | 4.1 | -5.0 | -3.1 | 7.0
Cc1cc(=O)oc2cc(OCC(=O)N/N=C/c3cc([N+](=O)[O-])ccc3O)ccc12 | 48.0* | -6.0 | -1.9 | -5.2 | -0.1 | 7.6 | -14.3 | 50.9*
COc1ccc(-c2nn(-c3ccccc3)cc2/C=N/NC(=O)c2cccc(S(=O)(=O)Nc3ccccc3OC)c2)cc1 | 41.1* | -10.7 | 1.4 | -62.7 | -44.5 | -99.3 | 31.8* | 45.8*
O=C(NC1CCCCN(Cc2cccc(C(F)(F)F)c2)C1=O)c1cccc([N+](=O)[O-])c1 (stereo not given) | nt | nt | 0.6 | nt | nt | 3.7 | nt | nt
CC(C)C(=O)Nc1ccc(C(=O)NNC(=S)NC(=O)c2ccccc2[N+](=O)[O-])cc1 | 25.8* | 0.7 | -0.2 | 1.1 | 1.5 | 4.2 | -0.8 | 33.4*
COc1ccc(C2C(C#N)=C(N)OC3=C2C(=O)CCC3)cc1Cn1nc(C)c([N+](=O)[O-])c1C (stereo not given) | 41.6* | 0.0 | -1.3 | 10.0 | 5.3 | 4.3 | -1.0 | 0.6
CCN1CCN(C(=O)/C=C/c2ccc(C)o2)CC1 | 9.1 | 1.1 | 2.3 | -1.0 | 1.6 | 2.2 | nt | nt
CCn1c(SCC(=O)c2ccc(O)c(O)c2)nnc1-c1ccccc1OC | 28.8* | -1.7 | 6.7 | 0.4 | -0.8 | 5.0 | -0.8 | 31.4*
Cc1cc([N+](=O)[O-])cc(/C=N/n2c(C)nc3ccccc3c2=O)c1O | 45.3* | -1.5 | -4.1 | -6.2 | -2.2 | 10.5 | -14.7 | 45.1*
Cc1cccc(Nc2ncnc(N)c2[N+](=O)[O-])n1 | 0.2 | -1.9 | -2.1 | -4.1 | -0.1 | 5.2 | nt | nt
Cc1ccccc1NC(=O)Nc1ccc2c(c1)C(=O)N(C)[C@H]1CC[C@H](CC(=O)NCC3CC3)O[C@@H]1CO2 | nt | nt | -1.3 | nt | nt | -3.7 | nt | nt
Cc1ccn2c(NC3CCCCC3)c(-c3cccc(SC4CCCCC4)c3)nc2c1 | -2.2 | -0.9 | 1.8 | nt | nt | 7.2 | nt | nt
Cc1ccc(C2=NC(=O)/C(=C/c3cc(O)c(O)c(Br)c3)S2)cc1 | 33.3* | nt | 23.0* | nt | nt | -5.7 | -9.9 | 46.7*
Cc1cc(C(=O)CSc2nc(N)cc(N)n2)c(C)n1CC1CCCO1 (stereo not given) | 0.7 | 2.0 | 2.8 | nt | nt | -0.3 | nt | nt
Cc1ccc2occ(/C=N/O)c(=O)c2c1 | -7.8 | -4.9 | -0.7 | -1.7 | 3.8 | 0.1 | nt | nt
Cc1ccc(CSc2nnc(-c3cc(-c4ccc(F)cc4)n[nH]3)n2N)cc1 | nt | nt | 4.7 | nt | nt | 0.2 | nt | nt
C=CCN1C(=O)[C@@H](CC(=O)N2CCCC2)[C@]2(C(=O)OCC)CCCCC/C=C/12 | nt | nt | 2.3 | nt | nt | 5.2 | nt | nt
CCCCc1cc(=O)oc2cc(C)cc(OCC(=O)Nc3cccnc3)c12 | 4.9 | -4.4 | -3.0 | -8.9 | -5.6 | -12.1 | nt | nt
Cc1cc(C)cc(NC(=O)C(OC(=O)c2ccc(NC(=O)CC#N)cc2)c2ccccc2)c1 (stereo not given) | 26.9* | -8.6 | -3.5 | -58.3 | -38.0 | -111.3 | -6.0 | 9.9
CCN1C(=O)[C@H]2[C@H]3CN=C(SCc4ccccc4)N3[C@@](CC)(C(=O)OC)[C@H]2C1=O | -2.9 | -1.6 | -0.6 | nt | nt | 0.2 | nt | nt
COC(=O)[C@H](C(C)C)N(CCCc1cn(CC2CCCCC2)nn1)S(=O)(=O)c1ccc(F)cc1Br | nt | nt | -3.4 | nt | nt | -4.0 | nt | nt
O=Cc1ccc(-c2ccc(F)cc2)o1 | 8.3 | 0.1 | 0.2 | -4.3 | -4.2 | -5.2 | nt | nt
NNc1ccc([N+](=O)[O-])c2[nH][nH]c(=O)c12 | 50.4* | nt | 40.1* | nt | nt | 5.1 | -17.9 | 105.6*
Cc1nc(S/C(=C/c2ccc(-c3ccc(C(=O)O)cc3)o2)C(=O)O)n[nH]1 | 68.3* | -4.2 | 7.5 | -5.2 | 2.9 | -15.9 | -6.6 | 51.2*
